Results as given in PubChem BioAssay (EPA / NIEHS).
Results filed as inconclusive are left out. Activity calls are given as the source filed them. Rule for the calls, unless noted: active = hit-call score of the fitted dose curve at least 0.9, where 1 is the maximum; inactive = score below 0.9.

Tests used:
[1] = TAMU_HCS_1.5hr_SingleDonor1434_Cytotoxicity: Cytotoxicity Assessment using High-content Screening (HCS) Fluorescent Imaging for the Texas A&M University (TAMU) 1.5-hr Human Induced Pluripotent Stem Cell (iPSC)-derived Cardiotoxicity Assay (AID 2284234; active = hit-call score of the fitted dose curve at least 0.9, where 1 is the maximum)
Summary of the method: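 Human iPSC-derived cardiomyocytes dosed at 0.2, 1, 10, 100 uM final (0.5% DMSO) for 90 min at 37 C. Hoechst 33342-stained nuclei counted by 10x high-content imaging; POD is EC10, a 10% drop in total cell count versus DMSO.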

[2] = TAMU_PeakParms_SingleDonor1434_QT: Texas A&M University (TAMU) 1.5-hr Human Induced Pluripotent Stem Cell (iPSC)-derived Cardiomyocytes Calcium (Ca+2) Flux Assay for Cardiotoxicity: QT (decay-rise ratio) (AID 2284235; active = hit-call score of the fitted dose curve at least 0.9, where 1 is the maximum)
Summary of the method: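 iPSC-derived cardiomyocytes (single donor 1434) dosed at 0.2, 1, 10, 100 uM final in 0.5% DMSO, 90 min at 37C. Ca2+ flux fluorescence decay/rise ratio; EC05 (5% increase versus DMSO) as POD, excluding beat-arrest and severe-notch data.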

[3] = CCTE_Mundy_HCI_Cortical_Synap_Neur_Matur_SynapseCount: CCTE's Synaptogenesis and Neurite Maturation Assay in rat cortical cells for Synapse Count, Mundy Lab (AID 2284218)
Summary of the method: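 Rat primary cortical cells in 96-well plates received AraC at DIV 5 and were dosed with chemicals at DIV 7 with media change, through DIV 12 (288.33 h). Synapses per neuron counted by high-content imaging of MAP2/synaptophysin/Hoechst staining, versus DMSO baseline.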

[4] = CCTE_Mundy_HCI_hN2_NOG_NeuriteCount: CCTE's Neurite Outgrowth Assay in human hN2 cells for Neurite Count, Mundy Lab (AID 2284219; active = hit-call score of the fitted dose curve at least 0.9, where 1 is the maximum)
Summary of the method: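 In this morphology assay, hNP1-derived neurons received test chemical 2 h post-plating and were fixed two days later in warm paraformaldehyde/sucrose containing Hoechst 33342. Neurites, labelled by rabbit anti-βIII-tubulin (1:800) and Alexa Fluor-488 (1:500), were counted automatically.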

[5] = CCTE_Mundy_HCI_hN2_NOG_NeuriteLength: CCTE's Neurite Outgrowth Assay in human hN2 cells for Neurite Length, Mundy Lab (AID 2284220; active = hit-call score of the fitted dose curve at least 0.9, where 1 is the maximum)
Summary of the method: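 Read-out is neurite length from high-content imaging of βIII-tubulin/Alexa Fluor-488-labelled neurons, referenced to DMSO controls.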

[6] = CCTE_Mundy_HCI_hN2_NOG_NeuronCount: CCTE's Neurite Outgrowth Assay in human hN2 cells for Neuron Count, Mundy Lab (AID 2284221; active = hit-call score of the fitted dose curve at least 0.9, where 1 is the maximum)
Summary of the method: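 Read-out is the number of betaIII-tubulin-positive neurons imaged by automated high-content analysis, with DMSO as negative control.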

[7] = CCTE_Mundy_HCI_Cortical_Synap_Neur_Matur_NeuriteCount: CCTE's Synaptogenesis and Neurite Maturation Assay in rat cortical cells for Neurite Count, Mundy Lab (AID 2284222);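 note: exposure from day 7 to day 12 in vitro with readout at day 12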
Summary of the method: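 Rat primary cortical cells; AraC added at DIV 5, chemicals dosed with media change at DIV 7 through DIV 12. MAP2/synaptophysin/Hoechst immunostaining, high-content imaging of neurite number; fitted relative to DMSO.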

[8] = CCTE_Mundy_HCI_Cortical_Synap_Neur_Matur_CellBodySpotCount: CCTE's Synaptogenesis and Neurite Maturation Assay in rat cortical cells for Cell Body Spot Count, Mundy Lab (AID 2284223)
Summary of the method: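 Chemicals were applied to AraC-treated rat primary cortical cells at DIV 7 and measured at DIV 12. Fixed cells were labelled for MAP2, synaptophysin and nuclei, and high-content imaging gave cell body synaptophysin spot counts per neuron relative to DMSO.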

[9] = CCTE_Mundy_HCI_hNP1_Pro_ResponderAvgInten: CCTE's Proliferation Assay in human neuroprogenitor cells, Mundy Lab (AID 2284224; active = hit-call score of the fitted dose curve at least 0.9, where 1 is the maximum;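 note: human neural progenitor cells hNP1 derived from WA09 embryonic stem cells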)
Summary of the method: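 Proliferation read as average intensity of BrdU-positive cells, imaged at 26.25 h post-dosing: chemical exposure started after 40–44 h culture, BrdU during final 4 h, paraformaldehyde fixation. Positive-direction fit relative to DMSO.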

[10] = CCTE_Mundy_HCI_Cortical_NOG_NeuronCount: CCTE's Neurite Outgrowth Assay in rat cortical cells for Neuron Count, Mundy Lab (AID 2284236; active = hit-call score of the fitted dose curve at least 0.9, where 1 is the maximum;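 note: neurons counted by imaging betaIII-tubulin and Hoechst stained cortical cells; cells exposed to compound for about 48 hours before fixation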)
Summary of the method: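 Read-out: neuron number by high-content imaging of betaIII-tubulin (Alexa Fluor-488) and Hoechst-labelled rat primary cortical cells.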

[11] = CCTE_Mundy_HCI_Cortical_NOG_BPCount: CCTE's Neurite Outgrowth Assay in rat cortical cells for Branch Point Count, Mundy Lab (AID 2284237);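 for AC50: branch points counted about two days after chemical exposure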
Summary of the method: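 Measured 50.33 h after dosing, this morphology endpoint uses rat primary cortical cultures labelled for betaIII-tubulin. Branch points are quantified by high-content imaging, with DMSO as negative control and baseline.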

[12] = CCTE_Mundy_HCI_hNP1_Casp3_7: CCTE's Caspase-Glo 3/7 Assay in human neuroprogenitor cells for Apoptosis, Mundy Lab (AID 2284240)
Summary of the method: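 Luminescent caspase-3/7 readout, 26.5 h post-dose, in human neural progenitor cells from WA09 embryonic stem cells. Cells grew 40–44 h at 37 °C, 5% CO2 before chemical addition. Activity analysed as signal increase over DMSO baseline.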

[13] = CCTE_Mundy_HCI_hNP1_CellTiter: CCTE's Cell Titer-Glo 2 Assay in human neuroprogenitor cells for Viability, Mundy Lab (AID 2284241; active = hit-call score of the fitted dose curve at least 0.9, where 1 is the maximum;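 for AC50: a hit is a drop in ATP luminescence versus DMSO meaning reduced viability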)
Summary of the method: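 Viability read as luminescent ATP content (CellTiter-Glo, 30 min room temperature) twenty-four hours after dosing, relative to DMSO. Cells: WA09-derived hNP1 neuroprogenitors on poly-L-ornithine/laminin, plated 40 to 44 hours before chemical.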

[14] = CCTE_Mundy_HCI_Cortical_Synap_Neur_Matur_NeuronCount: CCTE's Synaptogenesis and Neurite Maturation Assay in rat cortical cells for Neuron Count, Mundy Lab (AID 2284242; active = hit-call score of the fitted dose curve at least 0.9, where 1 is the maximum;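 for AC50: hits reduce neuron count versus DMSO baseline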)
Summary of the method: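 Rat primary cortical cells received AraC at DIV 5 to arrest glia, then were dosed with chemicals at DIV 7 through DIV 12. Fixed cells were stained for nuclei, MAP2 and synaptophysin, and neurons were counted by high-content imaging relative to DMSO.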

[15] = IUF_NPC2c_oligodendrocyte_migration_120hr: Leibniz Research Institute for Environmental Medicine (IUF) 120-hour Neural Progenitor Cell Migration Assay for Oligodendrocyte Migration (NPC2c) (AID 2284297);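 note: O4-positive oligodendrocyte migration distance divided by radial glia migration distance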
Summary of the method: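 Using fetal brain neural progenitor spheres differentiating in N2 medium at 37C, compounds were present for 120 h. Oligodendrocyte migration distance, normalized to radial glia migration, was measured from imaged O4 staining.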

[16] = IUF_NPC2a_radial_glia_migration_120hr: Leibniz Research Institute for Environmental Medicine (IUF) 120-hour Neural Progenitor Cell Migration Assay for Radial Glia Migration (NPC2a) (AID 2284298)
Summary of the method: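 Exposure of 0.3 mm primary hNPC spheres runs day 0 to 120 h with a half-volume medium change at day 3. Fixed cells get Hoechst staining; high-content analysis of nuclear positions yields radial glia migration distance per well, compared against DMSO controls.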

[17] = IUF_NPC2a_radial_glia_migration_72hr: Leibniz Research Institute for Environmental Medicine (IUF) 72-hour Neural Progenitor Cell Migration Assay for Radial Glia Migration (NPC2a) (AID 2284299)
Summary of the method: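 Human fetal cortex (GW 16-19) neural progenitor spheres, 0.3 mm, plated on poly-D-lysine/laminin in N2 differentiation medium with compound from day 0. Radial glia migration distance (um, sphere core edge to migration edge) measured manually in four directions on 72 h brightfield images; well mean used.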

[18] = IUF_NPC2b_neuronal_migration_120hr: Leibniz Research Institute for Environmental Medicine (IUF) 120-hour Neural Progenitor Cell Migration Assay for Neuron Migration (NPC2b) (AID 2284300)
Summary of the method: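 Fetal human NPC spheres migrate on PDL/laminin during 120 h compound treatment; neuronal migration distance, glia-normalized, scored versus DMSO control.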

[19] = IUF_NPC3_neuronal_differentiation_120hr: Leibniz Research Institute for Environmental Medicine (IUF) 120-hour Neuronal Differentiation Assay (NPC3) (AID 2284301)
Summary of the method: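 Human fetal (GW 16-19) neural progenitor spheres (0.3 mm) plated on poly-D-lysine/laminin in N2 differentiation medium, exposed 120 h at 37C with half-medium renewal day 3; 7 concentrations. TUBB3+ cells as % of Hoechst nuclei, CNN-identified; DMSO baseline.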

[20] = IUF_NPC4_neurite_length_120hr: Leibniz Research Institute for Environmental Medicine (IUF) 120-hour Neuronal Morphology Assay for Neurite Length (NPC4) (AID 2284302)
Summary of the method: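 Human fetal neural progenitor spheres (0.3 mm) plated on poly-D-lysine/laminin in N2 differentiation medium, exposed from day 0 for 120 h with half-medium refresh at day 3, 37C. Mean neurite length (um) of TUBB3-positive neurons from skeletonized immunostaining images; DMSO ≤0.1%.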

Measured: AC50

c1ccc2ccccc2c1
inactive: [1] | [2]

CN(C)c1ccc(C(=C2C=CC(=[N+](C)C)C=C2)c2ccc(N(C)C)cc2)cc1
active: [1] 4.8 µM | [2] 0.352 µM

CC/C(=C(/CC)c1ccc(O)cc1)c1ccc(O)cc1
inactive: [7] | [8] | [9] | [2]
active: [3] 15.4 µM | [4] 9.12 µM | [5] 7.97 µM | [6] 3.72 µM | [1] 50 µM | [10] 28.9 µM | [11] 12.8 µM | [12] 26.5 µM | [13] 29.7 µM | [14] 14 µM

Oc1ccccc1
inactive: [3] | [4] | [5] | [6] | [7] | [8] | [11] | [12] | [13]

CC(C)(c1cc(Br)c(O)c(Br)c1)c1cc(Br)c(O)c(Br)c1
active: [1] 84.8 µM | [15] 3.61 µM | [16] 3.14 µM | [17] 3.76 µM | [18] 5.12 µM | [19] 5.06 µM | [20] 3.33 µM

CN1C(=O)CC[C@H]1c1cccnc1
inactive: [3] | [4] | [5] | [6] | [7] | [8] | [11] | [12] | [13] | [14]

CCCOC(=O)c1cc(O)c(O)c(O)c1
inactive: [1]
active: [2] 22.1 µM

O=C1O[C@H]([C@@H](O)CO)C(O)=C1O
not listed: [1] | [2] | [4] | [5] | [6] | [9] | [14]
inactive: all other assays above
